From PubChem BioAssay AID652042 (Broad Institute, 2013) come the findings set out here.

About 350 (32%) of roughly 1,100 compounds were called active. The list is a sample of the results. Potency and affinity values are given separately. Unmarked numbers belong to inactive results. No rule for the calls is given here.

The nature of this test: viability loss in CEM21 cells – cell-based, CellTiter-Glo luminescence, cherry-picked, cytotoxicity control for viral fusion inhibitor project, dose response (AID 652042). Particulars: CellTiter-Glo ATP luminescence, 24 h; series mostly up to 35 µM; activity change, negative = cytotoxicity: at the top concentration. (In general: ATP-based viability assays read luminescence as a measure of living cells.)
As for `O=C(NC1CCCCC1)C(c1ccc(Cl)cc1)N(C(=O)c1cnccn1)c1ccc2c(c1)OCO2` (configuration not stated), the “activity change, negative = cytotoxicity” value was -11.4%. For `COc1ccc(N2CCn3c2nc2c3c(=O)n(CCCc3ccccc3)c(=O)n2C)c(OC)c1` the value was -7.02% [at 16 µM]; for `CCN1C(=O)[C@H]2[C@@H](c3ccc(C(F)(F)F)cc3)N[C@]3(CCCN(Cc4ccccc4)C3=O)[C@H]2C1=O`, 4.84%; for `CCC(C(=O)c1ccccc1)N(C(=O)c1ccccc1Cl)N1C(=O)C2C3C=CC(C3)C2C1=O` (configuration not stated), -9.04%. For `CC[C@@]1(C(=O)OC)N[C@H](CN(C)S(=O)(=O)c2ccc(-c3ccccc3)cc2)[C@@H]2C(=O)N(Cc3ccccc3)C(=O)[C@@H]21` the value was -0.287%. `O=C(Cc1ccc(Cl)cc1Cl)Nc1ccncc1`: the “activity change, negative = cytotoxicity” value is -8.97%. In the case of `CCN(C[C@H]1N[C@@](CC)(C(=O)OC)[C@H]2C(=O)N(Cc3ccccc3)C(=O)[C@@H]12)C(=O)Nc1ccc(Cl)cc1`, the “activity change, negative = cytotoxicity” value was -25.8%.

As for `CCN(CC)C(=O)c1ncn2c1C(=O)NC[C@@H]2C`, the “activity change, negative = cytotoxicity” value is 5.12%. As for `CCc1ccc2[nH]c(=O)c(C(c3nnnn3Cc3ccc(OC)cc3)N3CCOCC3)cc2c1` (configuration not stated), the “activity change, negative = cytotoxicity” value is -0.785%. For `CCc1nnc(NC(=O)[C@@H](NC(=O)c2cccc(S(=O)(=O)N(CC)CC)c2)C(C)C)s1` the value was 0.838%; for `Cc1ccc(C(=O)Nc2cccc(C(=O)O)c2)cc1`, -22.5%. The result for `COc1ccc(C2N(S(=O)(=O)c3ccc(C)cc3)CCN2S(=O)(=O)c2ccc(C)cc2)cc1` reads -2.09%; that for `Cc1ccccc1S(=O)(=O)N1C[C@H]2[C@H]3C(=O)N(C4CCCCC4)C(=O)[C@H]3CC(=O)[C@H]2[C@@H]1c1ccc(Cl)cc1`, -7.17%; that for `O=C(NCc1cccnc1)c1c[nH]c2cc3c(cc2c1=O)OCCO3`, -13.7%. As for `CC[C@@]1(C(=O)OC)N[C@H](CN(C)C(=O)c2ccc(C(C)(C)C)cc2)[C@@H]2C(=O)N(Cc3ccccc3)C(=O)[C@@H]21`, the “activity change, negative = cytotoxicity” value is -13.2%. The result for `N#Cc1ccc(CSc2nnc(COc3ccccc3)n2-c2ccccc2)cc1` reads -4.88%. As for `Cc1cc(C(=O)CN2C(=O)c3ccccc3S2(=O)=O)c(C)n1C(C)C`, the “activity change, negative = cytotoxicity” value was -3.53%.

Take `O=C(Nc1ccc(S(=O)(=O)N2CCN(Cc3ccccc3)CC2)cc1)c1cnccn1`: the “activity change, negative = cytotoxicity” value was -15.6%.

Turning to `O=C(Nc1nc(-c2ccc3c(c2)OCO3)cs1)c1ccncc1`, the “activity change, negative = cytotoxicity” value is -8.69%. In the case of `Cc1ccc2c(CN3CCN(S(=O)(=O)c4ccc5c(c4)OCCO5)CC3)cc(=O)oc2c1C`, the “activity change, negative = cytotoxicity” value was -21.9%. Regarding `Cc1ccc(N2C(=O)CC(c3ccsc3)C3=C2CC(C)(C)CC3=O)cc1` (configuration not stated), the “activity change, negative = cytotoxicity” value was -14.1%. Consider `CCN(CC)c1ncnc2ccc(Br)cc12`, for which the “activity change, negative = cytotoxicity” value is -3.25%. For `O=S(=O)(Nc1nc2ccccc2nc1Nc1cccc(S(=O)(=O)N2CCCCC2)c1)c1ccccc1`, the “activity change, negative = cytotoxicity” value was -23.7%. Take `O=C(N/N=C/c1sc(N2CCOCC2)nc1-c1ccccc1)c1cccc(S(=O)(=O)N2CCOCC2)c1`: the “activity change, negative = cytotoxicity” value is -26.1%. For `CC(=O)OC1c2ccccc2C(=O)N1c1ccccc1C` (configuration not stated) the value was 3.07%; for `O=C1COc2ccc(-c3csc(=Nc4ccc(OC(F)F)cc4)n3CC3CCCO3)cc2N1` (configuration not stated), -19.3%.

For the compound `CC1(C(=O)NCc2cccc3ccccc23)CCN1Cc1ccc(-c2ccccc2)o1` (configuration not stated), the “activity change, negative = cytotoxicity” value is -14.3%. On to `COc1ccc(NC(=O)C2(C)CCN2Cc2ccccc2OC(F)F)cc1OC` (configuration not stated), for which the “activity change, negative = cytotoxicity” value was -13.7%.

Turning to `CC(=O)C1=C(C)N(Cc2ccc(Cl)cc2)C(=S)NC1c1cccc(Br)c1` (configuration not stated), the “activity change, negative = cytotoxicity” value was -3.5%. For `C[C@H](CO)N1C[C@H](C)[C@H](CN(C)S(=O)(=O)c2cccs2)Oc2ccc(NC(=O)C3CCCCC3)cc2CC1=O` the value was -7.83%; for `CCCC#Cc1ccc2c(c1)O[C@@H](CN(C)S(=O)(=O)c1cccc(F)c1)[C@@H](C)CN([C@@H](C)CO)S2(=O)=O`, -24.3%; for `CCCC#Cc1ccc2c(c1)O[C@@H](CN(C)S(=O)(=O)c1cccc(F)c1)[C@@H](C)CN([C@H](C)CO)S2(=O)=O`, -13.9%. On to `C[C@H](CO)N1C[C@H](C)[C@@H](CN(C)C(=O)NC2CCCCC2)Oc2c(cccc2N(C)C)C1=O`, for which the “activity change, negative = cytotoxicity” value is 11.2%. On to `O=c1c2ccccc2nnn1CSc1nnc(COc2ccc(Cl)cc2)n1Cc1ccco1`, for which the activity change, negative = cytotoxicity is 5.32% [at 8 µM]. Turning to `CC(NC(=O)c1ccccc1NC(=O)CN1CCc2ccccc2C1)c1ccccc1` (configuration not stated), the “activity change, negative = cytotoxicity” value is -3.62%. The result for `O=C(O)C[C@@H]1C=C[C@@H](NC(=O)Nc2ccccc2)[C@H](CO)O1` reads -0.862%.

Consider `C[C@@H]1CN([C@@H](C)CO)C(=O)c2cccc(NS(=O)(=O)c3cccs3)c2O[C@@H]1CN(C)Cc1ccc(C(F)(F)F)cc1`, for which the “activity change, negative = cytotoxicity” value is -11.3%. Consider `O=C(O)C[C@@H]1C=C[C@H](NC(=O)Nc2ccccc2)[C@H](CO)O1`, for which the “activity change, negative = cytotoxicity” value was 2.19%. The result for `C[C@H]1Cn2cnc(C(=O)N3CCN(c4ccccc4)CC3)c2C(=O)N1` reads -11.6%. Turning to `COc1ccccc1NC(=O)N[C@@H]1CC[C@H](CC(=O)N[C@H](C)c2ccccc2)O[C@@H]1CO`, the “activity change, negative = cytotoxicity” value is -2.4%. Regarding `C=C1CCN([C@@H](Cc2ccccc2)C(=O)Nc2ccc(OC)cc2)S(=O)(=O)c2ccccc21`, the “activity change, negative = cytotoxicity” value is -1.34%. For `O=C(Nc1nc(COc2ccccc2)cs1)C12CC3CC(CC(C3)C1)C2` the value was -22.3%.

For `CN1CCN(c2ccccc2NC(=O)C(Cc2ccccc2)n2cccc2)CC1` (configuration not stated), the “activity change, negative = cytotoxicity” value was -19.5%. For `CC(=O)c1ccc(S(=O)(=O)N2CCN(c3nc4c(C)c(C)ccc4cc3C#N)CC2)cc1` the value was -12.4%; for `OCC[C@@H]1C[C@@H](O)[C@H](O)[C@]2(OCc3ccccc32)O1`, -4.61%; for `COc1ccc(NC(=O)Nc2ccc3c(c2)C(=O)N([C@H](C)CO)C[C@H](C)[C@H](CN(C)Cc2ccncc2)OCCCC[C@H](C)O3)cc1`, -6.02%. The result for `COc1ccccc1S(=O)(=O)Nc1ccc2c(c1)C(=O)N(C)C[C@@H](OC)[C@@H](C)CN[C@@H](C)CO2` reads 0.329%; that for `Cc1ccc2c(c1)[C@H]1[C@H](CO2)[C@H](c2ccccc2)[C@]2(C)C(=O)N(CC3CCCO3)CC(=O)N12` (some centres not stated), -0.675%; that for `CCOC(=O)C(C)Oc1cccc2c(=O)n(CC(=O)NCCc3ccc(OC)c(OC)c3)ccc12` (configuration not stated), 1.62%. `COc1ccc(Cl)cc1NC(=O)CN(C)C(=O)CCCc1c[nH]c2ccccc12`: the “activity change, negative = cytotoxicity” value was -10.5%. In the case of `CC(C)CN(C(=O)C(c1ccccc1)c1ccccc1)c1c(N)n(CC(C)C)c(=O)[nH]c1=O`, the “activity change, negative = cytotoxicity” value is 1.59%. In the case of `O=C(Nc1ccc(Cl)cc1)C1CCCN(C2=NS(=O)(=O)c3ccccc32)C1` (configuration not stated), the “activity change, negative = cytotoxicity” value was 5.19% [at 16 µM].

With `CCS(=O)(=O)Nc1ccc2c(c1)C(=O)N(C)C[C@H](OC)[C@@H](C)CN(C(=O)C1CCC1)[C@H](C)CO2`, the “activity change, negative = cytotoxicity” value is 2.63%. For `CCc1ccc(-c2cn3nc(C)c(C)nc3n2)cc1` the value was -19.4%; for `COC(=O)[C@@]1(C)[C@H]2C(=O)N(Cc3ccccc3)C(=O)[C@H]2[C@H]2CN=C(SCC3CC3)N21`, -4.08%; for `COc1ccc(NC(=O)Nc2ccc3c(c2)C(=O)N([C@H](C)CO)C[C@H](C)[C@H](CN(C)S(=O)(=O)c2ccc(OC)cc2)O3)cc1`, -8.2%. For `COc1ccc(S(=O)(=O)Nc2ccc3c(c2)CC(=O)N([C@@H](C)CO)C[C@H](C)[C@H](CN(C)S(=O)(=O)c2ccc(F)cc2)O3)cc1` the value was -3.18%. Take `C[C@@H]1CN([C@@H](C)CO)S(=O)(=O)c2ccc(-c3cccc(F)c3)cc2O[C@@H]1CN(C)S(=O)(=O)c1ccc(F)cc1`: the “activity change, negative = cytotoxicity” value was -23.9%.

Consider `COc1ccc(C(=O)C(C)N(C(=O)c2ccc(Cl)cc2Cl)N2C(=O)C3C4C=CC(C4)C3C2=O)cc1` (configuration not stated), for which the “activity change, negative = cytotoxicity” value is -14%. The result for `COc1ccc(Cn2nnnc2C(c2cc3cc(C)cc(C)c3[nH]c2=O)N2CCOCC2)cc1` (configuration not stated) reads 1.27%. For `O=C(N(c1ccccn1)c1ccccn1)C12CC3CC(CC(Cl)(C3)C1)C2` the value was -0.057%; for `COC(=O)[C@@]1(Cc2ccc(F)cc2)[C@H]2c3cc(C(=O)N(C)C)n(CCO)c3C[C@H]2CN1C(=O)c1ccccc1`, 4.85%.

Regarding `COC(=O)C1CCN(C(=O)COC(=O)c2cc(S(=O)(=O)N3CCOCC3)ccc2C)CC1`, the “activity change, negative = cytotoxicity” value was 2.66%. `Cc1cc(Cl)ccc1OCCCC(=O)Nc1cc(S(=O)(=O)N2CCOCC2)ccc1N1CCOCC1`: the “activity change, negative = cytotoxicity” value is -2.78%.

Take `O=C(CCCOc1ccc(Cl)cc1Cl)Nc1cc(S(=O)(=O)N2CCOCC2)ccc1N1CCOCC1`: the “activity change, negative = cytotoxicity” value is -10.9%. The result for `O=C(COC(=O)c1cc(S(=O)(=O)N2CCOCC2)ccc1O)NCc1ccc2c(c1)OCO2` reads 7.4%; that for `CC(C)(C)C1CCc2onc(C(=O)NCc3ccc(F)cc3)c2C1` (configuration not stated), -14.6%; that for `Cn1c(=O)[nH]c2cc3ccccc3cc21`, -6.26%.

Consider `N#Cc1ccc(CN2CCN(C(=O)CNC(=O)Cc3cccc4ccccc34)CC2)cc1`, for which the “activity change, negative = cytotoxicity” value was -15.3%.

As for `CCCCNC(=O)C[C@H]1C[C@@]2(C(=O)OC)C(=C[C@H](C(C)(C)C)O[C@@H]2C)N(Cc2ccc3c(c2)OCO3)C1=O`, the “activity change, negative = cytotoxicity” value is -9.67%. For `C=C(C)CN(CC)c1nc(N)c2c(N)nc3c(c2c1C#N)CC(=O)N3C12CC3CC(CC(C3)C1)C2`, the “activity change, negative = cytotoxicity” value is -28.7%. Take `CN(C[C@H](Cc1ccccc1)N(C[C@H](Cc1ccccc1)N(CC1(c2ccccc2)CC1)N=O)N=O)N=O`: the “activity change, negative = cytotoxicity” value was -8.9%. The result for `COc1ccc2ncn(-c3ccccc3)c2c1` reads -2.1%. The result for `COC(=O)[C@@]1(C)[C@H]2C(=O)N(Cc3ccccc3)C(=O)[C@H]2[C@H]2CN=C(SCc3ccccc3)N21` reads -3.46%; that for `CCOc1ccc2c(c1)-c1c(ssc1=S)C(C)(C)N2C(=O)c1ccco1`, -29.3%; that for `CCn1c(COc2ccc(Cl)cc2)nnc1SCc1nc2ccccc2[nH]1`, -21.6%. With `COCCN(C(=O)COC(=O)C12CC3CC(CC(Cl)(C3)C1)C2)c1c(N)n(Cc2ccccc2)c(=O)[nH]c1=O`, the “activity change, negative = cytotoxicity” value was 5.3% [at 16 µM]. For `COCCCN(C(=S)NC(=O)C12CC3CC(CC(C3)C1)C2)c1c(N)n(Cc2ccccc2)c(=O)[nH]c1=O` the value was 6.22%; for `CCOc1ccccc1C(=O)NCC(=O)NNC(=O)CN(C)S(=O)(=O)c1ccc(Cl)cc1`, -8.4%. As to `Cc1cc(C)nc(/N=C(\N)Nc2ccc(CC(=O)OC(C)C)cc2)n1`, the “activity change, negative = cytotoxicity” value is -16.5%. Regarding `CCCC[C@H](CN(N=O)[C@@H](Cc1ccccc1)CN(C)N=O)N(CCc1ccccc1)N=O`, the “activity change, negative = cytotoxicity” value is -7.7%. The result for `CN(C(=O)c1cccc(NC(=O)Cc2cccc(NC(=O)C3CCCN(C(=O)C4CCC4)C3)c2)c1)C1CCC1` (configuration not stated) reads -1.65%.
